From the supplement of paper PMC6555819

Columns and labels:
Assay in all cases: PBM binding z-score (relative to random genomic background probes); higher = stronger binding; sequences stand for … in GC…GCGATTGACAGCGTAGAATGAAGG
[1] = system: RARb homodimer (NR concentration 270 nM)
Procedure, shortened: (§1)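 Regression normalization was applied to scanned fluorescence from custom Agilent 4×180K protein-binding microarrays. Before scanning, arrays were incubated 1 h with ligand-free nuclear receptor dimers, and binding was detected with antibodies against each partner (one per run). Binding z-scores use the random background probes as reference.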

[2] = system: RARg:RXRa (NR concentration 270 nM, RXRa partner concentration 90 nM)
Procedure, shortened: as §1

[3] = system: RARg homodimer (NR concentration 270 nM)
Procedure, shortened: as §1

[4] = system: RXRa DBDmut IVT, anti-RXR (DBD mutation: RXRa K156A/R161A, NR concentration 90 nM)
Procedure, shortened: as §1

[5] = system: RXRa homodimer (NR concentration 180 nM)
Procedure, shortened: as §1

[6] = system: THRa:RXRa (NR concentration 90 nM, RXRa partner concentration 90 nM)
Procedure, shortened: as §1

[7] = system: THRa homodimer (NR concentration 90 nM)
Procedure, shortened: as §1

[8] = system: VDR homodimer (NR concentration 270 nM)
Procedure, shortened: as §1

Sequence | PBM binding z-score [1] | PBM binding z-score [2] | PBM binding z-score [3] | PBM binding z-score [4] | PBM binding z-score [5] | PBM binding z-score [6] | PBM binding z-score [7] | PBM binding z-score [8]
CGAAATAGGTCATTGACAGGACAGTGAATAGTAA | 3.34 | 5.81 | 4.98 | 2.23 | 4.21 | 3.01 | 0.329 | 1.15
ATCTCGAGGTAAAGATAGTTCAGTGAATGCAAAT | 0.904 | 0.819 | 0.829 | -0.272 | 0.518 | 1.5 | -0.16 | 0.272
CCTACTGGGCCAAAGTCATTGATCAGTCAAAGCA | -0.0618 | -0.124 | -0.109 | -0.332 | -0.525 | -0.226 | -0.645 | -0.635
TCTTGTAGATCAAGCTGGTTAAGAAAGCCTGAGT | -0.589 | -0.384 | -0.528 | 0.614 | -0.39 | -0.367 | -0.87 | -0.547
CTACCAAGGTGAACAAGGTCGCTGATTACTATTC | 2.04 | 1.88 | 1.55 | 0.77 | 1.8 | 3.28 | 1.81 | 1.27
TCGCGGAGGACACGAAAGGTCAGAGCTCGACATC | 4.42 | 4.79 | 5.1 | 0.362 | 3.86 | 3.6 | 0.956 | 0.898
GCTATTAGTTGAAAGGGCTACCGAATGATTCTCG | 0.228 | -0.023 | 0.197 | 0.703 | 0.0628 | -0.589 | -0.623 | -0.485
TCATATAGGCAAAAGGTGAAAGTCGGTGTGGTAA | 1.81 | 1.45 | 0.567 | 1.45 | 2.12 | 1.24 | 0.0725 | 0.163
CCTACGGGGCCAAAAAGGTCATTGATGCCGATAA | 4.54 | 5.07 | 4.8 | 1.23 | 5.09 | 3.44 | 0.423 | 3.98
CAAACAAGGTCAAGGTCAAAGTCGGTTTGTGCCA | 5.74 |  | 7.76 | 4.13 |  | 4.6 | 4.5 | 5.71
TCATATAGGTAAAGGCTAGGTGAAAGTCCGATCT | 0.981 | 0.769 | 0.425 | 1.27 | 0.971 | 1.3 | 0.205 | 0.0425
CAATCTAGGTCACCGGAAGGTCAAAGTCCGCATG | 5.77 | 8.45 | 7.81 | 1.98 | 7.46 | 4.59 | 3.62 | 4.12
ATCTCTAGGTAAAATTTCAGTGAATCCCGAGGAT | -0.0962 | 0.558 | 0.537 | 0.113 | 0.367 | 0.328 | 0.331 | -0.51
AATACAGGGTCACTAGGCCAGATTAGGTACGAAT | 3.44 | 5.37 | 4.96 | 3.03 | 5.9 | 3.57 | 1.46 | 2.83
TTGAGTAGGTTAGTCGGGGCATTCAGCCAACATA | 0.969 | 0.218 | 0.145 | 0.265 | 0.0452 | 1.43 | 0.699 | 1.25
CCTCGGAGGACAACAGGAGGGCAGAGCTGCCAGA | 1.42 | 0.94 | 2.08 | -0.00274 | -0.287 | 0.794 | -0.458 | -0.448
GCTGCTAGGTCAGGTTGTTCAGCTAACGGGTACG | 2.56 | 2.2 | 3.13 | 0.777 | 0.914 | 1.71 | 0.779 | 0.556
AGAACGAGGGTAATGAGTTGATAGCACGGGTGGC | -0.134 | 0.312 | 0.371 | 0.405 | 0.5 | -0.0331 | -0.615 | 1.53
TGAATGAGGTTAAAGAGCAGGGAACGTGGCGTCG | 0.754 | 2.13 | 1.34 | 1.01 | 3.19 | 2.39 | 0.467 | 0.665
TCTCGGAGGCCACGAAAGGTCAGAGCTCGACATC | 4.92 | 4.88 | 5.06 | 0.746 | 4.3 | 4.02 | 0.552 | 0.735
CCTAGTTGGTCAGGAGATCACACACCGGATATGA | 0.781 | 0.628 | 1.01 | 0.108 | 0.347 | -0.184 | 0.385 | 0.435
CCTTACGGCTCACGAGGTTATAGCACGACGAGCG | 0.414 | 0.351 | 0.335 | 0.229 | 0.925 | 1.39 | 0.522 | 0.564
CAAACAAGGTCAAGAGGTCAAAGTCCGCTTCCCG | 6.24 |  | 8.91 | 3.92 |  |  | 3.28 | 5.74
TCTATTAGTTGATCAGGGCAACCGAAACAGCGGA | 0.681 | 0.484 | 0.555 | 1.15 | 0.519 | 0.815 | 0.591 | 0.203
CAAACTAGTTCAAGGTCAAAGTCGGTTTGTGCCA | 4.53 | 4.97 | 4.53 | 3.32 | 4.79 | 4.05 | 4.02 | 4.9
AGAACGAGGGCACGCTGAGTTGCTAGCAGAGTAG | 0.875 | 1.48 | 1.95 | 1.69 | 1.1 | 1.51 | -0.328 | 1.42
ATCTCTAGGTAAAAGTTTAGTGAATCCCGAGGAT | 0.137 | 0.438 | 0.614 | -0.116 | 0.318 | 0.379 | 0.343 | 0.554
ATCTCTAGGTAACCAAGTTCAGGGAATGCCGAAC | 1.55 | 0.828 | 0.852 | 0.481 | 0.745 | 1.69 | 0.87 | 2.84
CCGACTGGGCCAAAGGTCATTGATTCCAATGCTC | 4.58 | 5.54 | 4.4 | 1.57 | 5.7 | 3.21 | 0.644 | 2.4
